# Reference: PubChem BioAssay (NCI)
# This is part of a sample that, as a whole, favours compounds with a hit. Of some 83,000 tested, about 20% had one in any assay.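 Assay: single dose, 48 h. Readout: percent growth (0 = no net growth; negative = cell death). Active: <10.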 A number with no mark means an inactive call. The source made the active and inactive calls.
# Experiments:
# Assay in all cases: NCI-60 one-dose screen, 48 h (100 = growth as untreated, 0 = no growth, -100 = all killed)
# NCI-H460 lung = conditions: 10 µM unless noted
# K-562 leukemia = conditions: 10 µM unless noted
# MALME-3M melanoma = conditions: 10 µM unless noted
# RXF 393 renal = conditions: 10 µM unless noted
# SF-295 CNS = conditions: 10 µM unless noted
# U251 CNS = conditions: 10 µM unless noted
# SK-MEL-5 melanoma = conditions: 10 µM unless noted
# SK-MEL-2 melanoma = conditions: 10 µM unless noted
# UO-31 renal = conditions: 10 µM unless noted
# HL-60(TB) leukemia = conditions: 10 µM unless noted
# MOLT-4 leukemia = conditions: 10 µM
# IGROV1 ovarian = conditions: 10 µM
# BT-549 breast = conditions: 10 µM
# HCT-116 colon = conditions: 10 µM unless noted
# HCC-2998 colon = conditions: 10 µM unless noted
# UACC-257 melanoma = conditions: 10 µM unless noted
# SNB-75 CNS = conditions: 10 µM unless noted
# SN12C renal = conditions: 10 µM unless noted
# SR leukemia = conditions: 10 µM
# RPMI-8226 leukemia = conditions: 10 µM unless noted
SMILES,growth (NCI-H460 lung),growth (K-562 leukemia),growth (MALME-3M melanoma),growth (RXF 393 renal),growth (SF-295 CNS),growth (U251 CNS),growth (SK-MEL-5 melanoma),growth (SK-MEL-2 melanoma),growth (UO-31 renal),growth (HL-60(TB) leukemia),growth (MOLT-4 leukemia),growth (IGROV1 ovarian),growth (BT-549 breast),growth (HCT-116 colon),growth (HCC-2998 colon),growth (UACC-257 melanoma),growth (SNB-75 CNS),growth (SN12C renal),growth (SR leukemia),growth (RPMI-8226 leukemia)
CC[CH2][Pb]([CH2]CC)([CH2]CC)[O]C(=O)C(F)(F)F,-71.6% (active),2.17% (active),-89.2% (active),-73.9% (active),-87.6% (active),-87.4% (active),-98.3% (active),-87.7% (active),-100% (active),-29.7% (active),-27.8% (active),-78.8% (active),-95.3% (active),-95% (active),-84.4% (active),–,–,–,–,–
O=C1NC(=O)C(=Cc2cn(Cc3ccccc3)c3ccccc23)C(=O)N1,29.9%,63.5%,109%,86.9%,37.2%,84.1%,101%,105%,71.7%,96.3%,132%,-26.7% (active),77.6%,86.1%,70.2%,34.2%,77.6%,88.8%,71.4%,75.7%
C/C1=C/C(=O)O[C@@H]2C[C@@H](CC[C@H](C)/C=C\C=C\CC1)O[C@@](OCCc1ccccc1)([C@@H]1CSC(=O)N1)C2,21.6%,36.3%,-10.3% (active),-77.1% (active),17.7%,16.4%,-21.2% (active),67.7%,-62.5% (active),90.6%,61.4%,-55.8% (active),-43% (active),33.5%,55.9%,-3.39% (active),-62.8% (active),39.1%,41.3%,46.7%
O=C(O)C1(Br)CC12c1ccccc1-c1ccccc12 (stereo not given),111%,86.6%,100%,99.5%,–,–,98.4%,110%,82.4%,94%,86%,99.7%,–,–,106%,94.8%,–,107%,88.9%,–
ClCCN(CCCl)C(c1ccccc1)c1ccc(Cl)cc1 (stereo not given),–,42.6%,–,88.4%,75.5%,82.6%,54.9%,–,104%,15.1%,-3.35% (active),–,93.7%,–,68.6%,90.9%,81.8%,41.1%,5.67% (active),42.1%
O=[N+]([O-])c1ccc(/C=C/C=C/c2ccc(S(=O)(=O)F)cc2)c(Cl)c1,107%,96.1%,102%,92.2%,93.1%,96.2%,97.9%,84%,79.2%,91.9%,84.1%,104%,100%,106%,106%,96.5%,71.7%,96.7%,77.9%,93.4%
O=C(CCc1ccco1)NC1CCN(CC2(c3ccc(Cl)cc3)CCC2)CC1,3.79% (active),3.19% (active),-17.9% (active),28.4%,-46.5% (active),7.34% (active),-9.97% (active),-24.3% (active),10.7%,-42.7% (active),-11.7% (active),30.1%,12.4%,–,11.4%,-4.36% (active),16%,5.58% (active),-24.6% (active),-5.13% (active)
O=C(CC1(O)C(=O)Nc2ccc(F)cc21)c1ccc(C(=O)NCC2CCC3(CC2)OOC2(CCCCC2)OO3)cc1 (stereo not given),21.7%,14.9%,-35.8% (active),59.4%,79.3%,15.3%,–,–,-81.7% (active),-64.2% (active),22.5%,3.82% (active),78%,69.7%,113%,70.4%,69.8%,51.4%,-43.2% (active),12.7%
Cn1cnnc1[S-].[Au+].c1ccc([PH+](c2ccccc2)c2ccccc2)cc1,58.5%,1.84% (active),-38.1% (active),-78.6% (active),78.8%,-43.1% (active),-9.96% (active),0.754% (active),48.5%,-12.7% (active),-9.25% (active),-1.4% (active),36.8%,–,48.3%,22.9%,-62.3% (active),15.9%,4.41% (active),-3.32% (active)
CC(=O)O[C@@H]1C2=C(C)C3(CC3)[C@@](C)(O)C(=O)C2=C[C@@]1(C)CO,2.34% (active),1.92% (active),-69.7% (active),-89.6% (active),-3.92% (active),-2.05% (active),-86.1% (active),-42.2% (active),-51% (active),-4.61% (active),5.2% (active),3.81% (active),-32.6% (active),6.86% (active),-68.7% (active),-34.7% (active),-85.7% (active),12.4%,4.56% (active),-18.8% (active)
NCCc1cc(O)c(O)cc1O,112%,102%,–,113%,106%,95.4%,98.5%,101%,–,103%,86.5%,–,–,95.3%,103%,102%,95.9%,89.1%,98%,48.4%
CCCCCCCC(=O)OCC/C=C/C1OC1C1OC(=O)/C=C\C=C\c2nc(oc2C)/C=C(/C)CCC2OC2C1OC(=O)NC(C)=O (stereo not given),-51.5% (active),–,-12.4% (active),-58.3% (active),-37.6% (active),-34.3% (active),-93.8% (active),-44.5% (active),2.49% (active),–,–,-10.2% (active),-2.38% (active),-24.4% (active),-92.8% (active),5.16% (active),-35.8% (active),-99.9% (active),–,-55.7% (active)
Oc1c(Br)cc(Br)cc1Br.[Cu+2],103%,107%,86.4%,109%,97.6%,110%,102%,95.3%,81.2%,87.9%,92.1%,105%,122%,98.4%,95.8%,101%,98.7%,110%,90.8%,–
CCOc1c(Cl)cc(CNC(C)C(O)c2ccccc2)cc1OC (stereo not given),75.1%,13.9%,46.9%,67%,48.4%,34.3%,82.7%,72.7%,92.6%,20.5%,41.9%,66%,72.2%,–,81.3%,51.4%,-15.5% (active),79.8%,10.8%,71.7%
CC12CC[C@H](O)C=C1/C(=N/O)CC1C2CCC2(C)C1CC[C@@H]2O (stereo not given in full),–,–,80.3%,104%,–,105%,103%,99.2%,66.2%,–,–,94.4%,85%,–,99.3%,111%,79.2%,104%,–,–
Cc1cccc(N=C2c3cc([N+](=O)[O-])ccc3-c3c2cc([N+](=O)[O-])cc3[N+](=O)[O-])c1,33.5%,23.1%,–,72.2%,97.8%,40.3%,71%,12.1%,–,46.7%,27.5%,–,81.8%,–,–,90.8%,84.4%,26.4%,–,-8.81% (active)
Cc1cc(CCl)c(C)cc1CCl,4.86% (active),63.8%,82.9%,93.3%,25.7%,40.2%,70.1%,70.1%,33.9%,15.3%,29.7%,26.4%,68.8%,50.9%,71.4%,62.1%,48.4%,30.9%,11.9%,26.4%
CC(C)OC(=S)[S-].[Au+].c1ccc([PH+](c2ccccc2)c2ccccc2)cc1,79.5%,8.05% (active),5.97% (active),-77.1% (active),91.1%,11.2%,30.2%,33%,21.9%,1.15% (active),10.9%,2.28% (active),-3.75% (active),13.9%,50.8%,28.1%,18.5%,–,3.82% (active),3.19% (active)
